# About 83,000 compounds went through this panel and 20% of them were active in at least one assay; those are over-represented in the sample as a whole.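 Plates (96-well) were seeded with cells, treated with compound at one concentration, and incubated for 48 hours before percent growth was determined.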 Values without a mark were called inactive. The source made the active and inactive calls. The calls were made as follows: active = growth percent below 10; inactive = the rest.
# Legend:
# Experiment in all cases: NCI-60 one-dose screen, 48 h (100 = growth as untreated, 0 = no growth, -100 = all killed)
# Conditions in all cases: 10 µM unless noted
# [1] = system: NCI-H23 lung
# [2] = system: NCI-H226 lung
# [3] = system: NCI-H322M lung
# [4] = system: HOP-62 NSCLC
# [5] = system: NCI-H460 lung
# [6] = system: HOP-92 NSCLC
# [7] = system: NCI-H522 lung
# [8] = system: A549/ATCC NSCLC
# [9] = system: 786-0 renal
# [10] = system: COLO 205 colon
Compound,growth [1],growth [2],growth [3],growth [4],growth [5],growth [6],growth [7],growth [8],growth [9],growth [10]
C=CCn1c(C)nc2cc(Nc3nc(N4CCOCC4)nc4nc[nH]c34)ccc21,106%,88.6%,88.3%,67.8%,94.1%,4.17% (active),88.2%,95.1%,63.1%,97.9%
Cc1n(Cc2ccc3ccccc3n2)cc[n+]1Cc1ccc2ccccc2c1,2.01% (active),12.7%,26%,13.3%,10.2%,-6.1% (active),3.95% (active),33.5%,63.3%,-38.4% (active)
O=C(/C=C/c1cn(-c2ccccc2)nc1-c1cccc(Nc2ccnc3cc(Cl)ccc23)c1)c1ccc2c(c1)OCO2,101%,99.1%,86.2%,107%,102%,88.1%,127%,93.4%,99.8%,102%
Clc1ccc(Nc2ncnc3c2sc2ncccc23)c(Cl)c1,14.9%,43.6%,45.1%,1.95% (active),10.1%,22.3%,31.8%,26.8%,17.2%,27.6%
CCOC(=O)c1ccccc1SC(C[N+](=O)[O-])c1ccccc1 (stereo not given),99.1%,86.2%,116%,118%,107%,90.5%,88.8%,78.7%,98.7%,102%
Cc1n(Cc2ccc3ccccc3n2)cc[n+]1Cc1ccc2ccccc2n1,69.8%,88.1%,103%,90.6%,95%,74.5%,35.9%,88.6%,97.8%,33.2%
Cc1ccc(-c2cnc3sc4ccc(Cl)cc4n23)cc1,89.7%,74.6%,93.4%,80.3%,104%,85.6%,78.1%,112%,109%,96.8%
c1ccc2c(c1)cnc1ccccc12,102%,111%,103%,102%,110%,99.5%,81.6%,93.7%,92.6%,129%
COc1cc(NC(C)CCCN)c2ncccc2c1Oc1ccc(Cl)cc1 (stereo not given),87.4%,75%,64.5%,77.7%,83.8%,43.4%,87.9%,87.9%,67.3%,6.98% (active)
Nc1nc2ccc([C@@H]3Nc4ccc5[nH]ncc5c4[C@H]4[C@H]5CCC(C5)[C@H]43)cc2s1,23.2%,24.2%,-13% (active),12.2%,-26.8% (active),74.7%,-65.7% (active),25.8%,43.9%,6.12% (active)
c1ccc(C2=Nc3ccccc3SC2)cc1,93.5%,108%,98.2%,113%,99.3%,62.1%,99.6%,96.5%,117%,114%
Cc1cc(O)ccc1C1=NN(c2ccc(S(N)(=O)=O)cc2)C(=O)CC1,64.3%,94.6%,121%,80.2%,12.1%,89.7%,-36.6% (active),43.9%,60.4%,55.6%
CC(=O)Nc1nonc1-c1nc2ccccc2n1Cc1ccc(C(C)(C)C)cc1,86.7%,76.6%,83%,101%,79.3%,57.1%,85.1%,72.2%,70.2%,98.5%
Clc1ccc2c(c1)-n1cccc1C(c1ccc3ccccc3c1)=NC2,74.4%,146%,122%,101%,96.7%,89.6%,41.3%,121%,88.7%,102%
CCOc1c(C#N)c2c(N)ncnc2n1C1OC(CO)C(O)C1O (stereo not given),50.6%,71.8%,76.6%,76.6%,0.566% (active),50.1%,-22.4% (active),8.54% (active),76.1%,8.97% (active)
Cc1cccc(C(=O)O)n1,123%,93.9%,108%,106%,105%,6.89% (active),90.8%,102%,112%,114%
C#CC[C@@H]1C[C@]2(C)[C@H]3CC[C@@H]4[C@H]5C(C(=C)C)CC[C@]5(C(=O)NCCCCCCCCN)CC[C@@]4(C)[C@]3(C)CC[C@H]2C(C)(C)[C@H]1OC(C)=O (stereo not given in full),97.3%,95.6%,101%,103%,16.3%,70.6%,88.1%,93.3%,85.1%,86%
CN1CCN(Cc2ccc(NC(=O)c3cncc(C#Cc4ncc5cnccn45)c3)cc2C(F)(F)F)CC1,34.3%,-7.4% (active),60.4%,33.7%,52.6%,11.2%,58.3%,74.2%,71.5%,17%
CC(C)=CCC[C@H](C)c1ccc(C)c2c1OCN(CCO)C2,81.7%,91.2%,104%,80.4%,96%,4.21% (active),78.1%,82.4%,61%,119%

Compound,growth [1],growth [2],growth [3],growth [4],growth [5],growth [6],growth [7],growth [8],growth [9],growth [10]
COc1ccc(C2C3=C(COC3=O)N(CCO)c3cc(OC)c(OC)cc32)cc1 (stereo not given),106%,101%,104%,95.7%,105%,86.9%,92.8%,108%,96.3%,110%
Cc1ccc(S(=O)(=O)NC(CCC(=O)Nc2ccc(Cl)cc2)C(=O)Nc2ccc(Cl)cc2)cc1 (stereo not given),38.8%,57.9%,40%,14.5%,7.89% (active),-20.4% (active),-29.7% (active),27.6%,16.9%,52.7%
CO[C@@]12[C@@H]3NC3CN1C1=C(C(=O)C(N)=C(C)C1=O)[C@@H]2COC(N)=O (stereo not given in full),-3.61% (active),-5.36% (active),14.4%,19.2%,-18.9% (active),12.8%,-9.07% (active),-61% (active),-3.82% (active),-0.289% (active)
Oc1[nH]c2ccccc2c1/C=c1/ccc2c(c1)N=C(c1ccc(C(F)(F)F)cc1)N=2,67%,89.6%,76.8%,71.6%,41.1%,57.4%,40.7%,50%,6.1% (active),78.8%
Cc1ccc(C2CC(c3cccs3)=NN2c2ccc(S(N)(=O)=O)cc2)s1 (stereo not given),107%,89.8%,98%,95.6%,88.8%,75.2%,63.2%,71.2%,98.5%,-75.1% (active)
CCN(CC)C(Cl)=Nc1ccc(Cl)cc1,104%,96.2%,103%,99.8%,106%,108%,91.1%,97.3%,99.8%,103%
CC(C)(C)c1ccc(Cn2c(-c3nonc3N)nc3ccccc32)cc1,70.7%,83.4%,83%,82.1%,86%,64.3%,49.3%,68.4%,80.4%,67.2%
CC(C)COC(=O)NC(C)(C)C,101%,104%,100%,107%,107%,98.9%,71.5%,101%,98.1%,106%
C#CCNC(=S)N/N=C(\C)c1ccccn1,20.1%,5% (active),-4.06% (active),26.5%,4% (active),52.4%,43.9%,23.9%,4.03% (active),19.6%
C/C(=N\OC(=O)Nc1cccc(Cl)c1)c1ccccc1,106%,92.1%,97.6%,95.8%,105%,132%,91.9%,89.2%,99.4%,117%
CCCOC(=O)C1c2cc3c(cc2CC(C)C1C(=O)OCCC)OCO3 (stereo not given),85.8%,94.1%,80.9%,95.3%,103%,70.3%,70%,92.6%,94.5%,121%
O=C(O)c1cn(-c2ccccc2)nc1-c1ccc(O)cc1,93.9%,107%,100%,92.7%,94.7%,85.5%,78.6%,92.4%,97.4%,109%
CN1CCN(Cc2ccc(NC(=O)c3cncc(C#Cc4ncc5ccccn45)c3)cc2C(F)(F)F)CC1,9.22% (active),-8.28% (active),33.3%,16.4%,5.79% (active),-1.18% (active),18.4%,7.74% (active),3.06% (active),-26.5% (active)
[Ag].[Ag].[NH-]S(=O)(=O)c1ccc(N=Nc2cc(N=Nc3ccc(S([NH-])(=O)=O)cc3)c3c(NC(=O)C(Cl)Cl)cccc3c2OC(=O)C(Cl)Cl)cc1.[c-]1nccs1.[c-]1nccs1,93.8%,90.8%,97.2%,78.9%,56.7%,60.7%,-86.4% (active),83.5%,106%,6.93% (active)
COc1ccc(C2C3CCc4ccccc4C3=NN2C(=O)c2cc(OC)c(OC)c(OC)c2)cc1O (stereo not given),98%,89.1%,86.2%,92.8%,108%,84.2%,81.8%,102%,106%,113%
CCCc1cc2c(cc1CN(Cc1cc3c(cc1CCC)OCO3)C(=N)OCC)OCO2,79.8%,86.4%,91.9%,83.7%,75.5%,55%,54.2%,71.8%,89.7%,93.6%
Cc1cc(C)c2c(n1)sc1c(Nc3ccc(O)cc3)ncnc12,9.96% (active),32.4%,46.2%,18.5%,10.1%,35.5%,32.4%,26.7%,12.6%,33%
C=CCn1c(C)nc2cc(Nc3nc(N4CCCC4)nc4nc[nH]c34)ccc21,52.4%,58.9%,50.9%,50.6%,0.371% (active),-39.5% (active),56.3%,46.3%,-76.1% (active),73.4%
COc1cc(NCCCCC(C)N)c2nccc(C)c2c1 (stereo not given),89.3%,93.2%,79.8%,78.3%,95.3%,46.5%,90.7%,101%,83.7%,37%
